# Measured values from PubChem BioAssay (NCI).
# About 79,000 compounds went through this panel and 15% of them were active in at least one assay; those are over-represented in the sample as a whole. A number with no mark means an inactive call. Calls of active or inactive are those of the source. No stated cut-off is given here; in the data, active means growth inhibition above about 70%; inactive means the rest.
# Assays:
# [1] = NCI Yeast Anticancer Drug Screen. Data for the rad50 strain (AID 155);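 further: 0% = growth of vehicle-only cultures of the same strain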; conditions: S. cerevisiae rad50 strain growth inhibition, hits give high values
# Summary of the method: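 Readout: growth inhibition relative to vehicle-treated cultures. Compound exposure was carried out in a genetically defined yeast strain deficient in DNA damage repair.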
# [2] = NCI Yeast Anticancer Drug Screen. Data for the mec2-1 strain (AID 157); conditions: S. cerevisiae mec2-1 strain, hits give high values
# Summary of the method: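 mec2-1 yeast strain, carrying an alteration in DNA damage repair or cell cycle control, was exposed to compounds; growth inhibition was measured relative to vehicle-treated controls.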
# [3] = NCI Yeast Anticancer Drug Screen. Data for the sgs1 mgt1 strain (AID 161);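 further: 0% = growth of cultures given vehicle only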; conditions: S. cerevisiae sgs1 mgt1 strain, hits give high values
# Summary of the method: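 Compounds are added to genetically altered yeast, and growth is compared with cultures given vehicle alone to give percent inhibition.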
# [4] = NCI Yeast Anticancer Drug Screen. Data for the cln2 rad14 strain (AID 165);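 further: 0% = growth equal to vehicle treated cultures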; conditions: S. cerevisiae cln2 rad14 strain, hits give high values
# Summary of the method: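 Yeast carrying cln2 and rad14 alterations (cell cycle control and DNA damage repair) were exposed to compounds. Growth inhibition was measured against vehicle-treated controls.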
# [5] = NCI Yeast Anticancer Drug Screen. Data for the bub3 strain (AID 167); conditions: S. cerevisiae bub3 mutant strain, hits give high values
# Summary of the method: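 Readout: yeast growth inhibition, expressed relative to vehicle-only wells. The test organism is a mutant strain from a panel with lesions in DNA repair or checkpoint genes.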
# [6] = NCI Yeast Anticancer Drug Screen. Data for the mlh1 rad18 strain (AID 175); conditions: S. cerevisiae mlh1 rad18 strain growth inhibition, hits give high values
# Summary of the method: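 Growth inhibition of the yeast strain was measured after compound exposure and expressed relative to vehicle-treated controls. The strain carries defined defects in DNA damage repair.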
# [7] = at 5.0 µM (retest, dose inferred, filed as 0.5)
# [8] = at 50.0 µM (retest, dose inferred, filed as 5.0)
Structure (SMILES),"growth inhibition [1, 7]","growth inhibition [1, 8]",growth inhibition ([1]; at 50.0 µM),"growth inhibition [2, 7]","growth inhibition [2, 8]",growth inhibition ([2]; at 50.0 µM),"growth inhibition [3, 7]","growth inhibition [3, 8]",growth inhibition ([3]; at 50.0 µM),"growth inhibition [4, 7]","growth inhibition [4, 8]",growth inhibition ([4]; at 50.0 µM),"growth inhibition [5, 7]","growth inhibition [5, 8]",growth inhibition ([5]; at 50.0 µM),"growth inhibition [6, 7]","growth inhibition [6, 8]",growth inhibition ([6]; at 50.0 µM)
CC1=C(C(=O)Nc2ccccc2)C(c2ccccc2F)C(C(=O)Nc2ccccc2)=C(C)N1,-3%,27%,48.4%,-4%,11%,44%,-4%,17%,31.3%,0%,37%,-19.1%,-2%,28%,11.6%,-5%,47%,50.5%
O=C(Nc1c(Cl)cccc1Cl)OCCOc1ccc(Cl)cc1Cl,44%,73% (active),88.5% (active),36%,57%,90.8% (active),47%,58%,91.2% (active),34%,61%,88.2% (active),38%,71% (active),90.7% (active),55%,80% (active),90% (active)
CCCCN(C)C(=S)N/N=C(\C)c1ccccn1,56%,99% (active),99.5% (active),73% (active),100% (active),99.8% (active),97% (active),99% (active),99.7% (active),95% (active),98% (active),99.5% (active),92% (active),99% (active),99.5% (active),98% (active),99% (active),99.7% (active)
O=c1[nH]c(=S)[nH]c(-c2ccccc2)c1Cc1c(O)ccc2ccccc12,-15%,74% (active),88.7% (active),32%,40%,89.6% (active),-10%,65%,84.3% (active),-17%,41%,75.2% (active),-15%,57%,80.8% (active),-4%,60%,79.7% (active)
C=C1C(=O)O[C@H]2[C@H](OC(C)=O)[C@@H](C)CCC/C(C)=C/CC[C@@]3(C)O[C@@H]3C[C@@H]12,14%,99% (active),91.9% (active),17%,99% (active),94.2% (active),20%,98% (active),92.8% (active),3%,95% (active),91.1% (active),3%,98% (active),93% (active),22%,99% (active),92.3% (active)
CN(C)CC(C)(C)/C(=N\Nc1ccccc1)c1ccccc1,6%,82% (active),5.6%,3%,86% (active),-5.2%,51%,95% (active),4.55%,25%,62%,38.9%,30%,93% (active),98% (active),22%,80% (active),33%
CCCC(=O)Oc1ccc(-c2ccccc2Br)cc1,4%,67%,92.5% (active),3%,34%,82.5% (active),10%,44%,93.5% (active),4%,50%,89.2% (active),18%,74% (active),92.7% (active),2%,31%,88.1% (active)
CCOc1ncc(Cl)c(OCC)n1,3%,-5%,-25.4%,-4%,-2%,35.9%,-1%,-6%,-28.2%,-7%,2%,-21.3%,1%,-3%,-12.7%,2%,-5%,-18.1%
O=C(Nc1ccccc1)Oc1c(Cl)c(Cl)c(Cl)c(Cl)c1Cl,19%,98% (active),58.4%,13%,99% (active),45.8%,26%,99% (active),55.7%,3%,99% (active),-20.8%,-2%,99% (active),54.4%,6%,98% (active),68.7%
CN(C)c1ccc(/C=C\c2c3ccccc3cc[n+]2[O-])cc1,-4%,-1%,70%,-5%,0%,3%,0%,-12%,17.9%,-5%,-5%,-10.2%,-6%,-11%,21%,-10%,8%,14.8%
OC(CNc1ccnc2cc(Cl)ccc12)CNc1ccnc2cc(Cl)ccc12,-2%,34%,40%,0%,31%,23.1%,0%,46%,15.6%,-4%,46%,-21.2%,-2%,41%,2.8%,2%,60%,85.7% (active)
C1CCC(OC2CCCCO2)OC1 (configuration not stated),-2%,76% (active),70.3% (active),-22%,36%,21.2%,-11%,56%,62.1%,-2%,66%,65.2%,-8%,71% (active),77.3% (active),-9%,92% (active),66%
CC(=O)N=C1N(/C=C2\C(=O)Oc3ccccc3C2=O)C(=O)/C(=C/c2ccco2)N1C,-12%,84% (active),97.6% (active),3%,74% (active),97.1% (active),-6%,65%,96.2% (active),-7%,24%,91% (active),-22%,76% (active),97.7% (active),-17%,61%,98.7% (active)
O=C1NC2(C=Cc3c(ccc4ccccc34)O2)Oc2ccccc21 (configuration not stated),-12%,-8%,44.5%,-16%,-7%,10%,6%,11%,34%,31%,48%,24.4%,4%,-8%,7.65%,-3%,3%,62%
O=C(OCC1OC(c2nn[nH]n2)C(OC(=O)c2ccccc2)C1OC(=O)c1ccccc1)c1ccccc1 (configuration not stated),17%,61%,19%,4%,56%,30.4%,19%,80% (active),43.8%,25%,70% (active),45.9%,17%,80% (active),66%,36%,66%,-33.6%
Cc1c(C)n(-c2ccccc2)c2nc(S(C)(=O)=O)nc(S(C)(=O)=O)c12,1%,98% (active),71.2% (active),8%,98% (active),79.3% (active),-15%,95% (active),86.3% (active),40%,97% (active),86.4% (active),0%,98% (active),85% (active),31%,86% (active),87.2% (active)
CCN(CC)CCOc1ccc(-c2nc3cc(Cl)ccc3s2)cc1,29%,88% (active),75% (active),54%,86% (active),35.8%,23%,91% (active),91% (active),31%,84% (active),48%,61%,90% (active),85.7% (active),39%,82% (active),83.3% (active)
O=S(=O)(O)SCCNCCCCCC1CCCCC1,20%,87% (active),15.3%,27%,94% (active),22.5%,19%,83% (active),65.5%,32%,71% (active),18.6%,17%,95% (active),52.2%,34%,93% (active),30.6%
CC(C)c1ccc2nc3ccc(C(=O)NCCN4CCN(c5ccccc5)CC4)cn3c(=O)c2c1,18%,97% (active),12.1%,-9%,98% (active),16.6%,18%,99% (active),13.2%,3%,97% (active),-7.8%,14%,98% (active),-7.5%,4%,97% (active),5.15%
